Data taken from PubChem BioAssay (NCI).
Values joined by “and” are separate entries in the source; they are usually repeats but may differ in a detail not shown here. Equal entries are not always repeated. The panel holds about 79,000 compounds, 15% with a hit somewhere; the sample as a whole holds those more often. Rule as the data show it: active = growth inhibition above about 70%; inactive = the rest.

Experiments:
[1] = NCI Yeast Anticancer Drug Screen. Data for the rad50 strain (AID 155);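 also: 0% = growth of vehicle-only cultures of the same strain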; details: S. cerevisiae rad50 strain growth inhibition; at 50.0 µM; hits give high values
How it was run: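 Compounds were tested on a yeast strain with an engineered DNA damage repair alteration; the reported value is growth inhibition normalised to vehicle treatment.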

[2] = NCI Yeast Anticancer Drug Screen. Data for the mec2-1 strain (AID 157); details: S. cerevisiae mec2-1 strain, at 50.0 µM, hits give high values
How it was run: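 Cells of the genetically defined mec2-1 yeast strain are incubated with test compound. Inhibition of growth is calculated against vehicle-treated controls.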

[3] = NCI Yeast Anticancer Drug Screen. Data for the sgs1 mgt1 strain (AID 161);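 also: 0% = growth of cultures given vehicle only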; details: S. cerevisiae sgs1 mgt1 strain, at 50.0 µM, hits give high values
How it was run: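 Read-out: growth inhibition vs vehicle controls. Cells: mutant yeast strain deficient in DNA damage repair.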

[4] = NCI Yeast Anticancer Drug Screen. Data for the cln2 rad14 strain (AID 165);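 also: 0% = growth equal to vehicle treated cultures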; details: S. cerevisiae cln2 rad14 strain, at 50.0 µM, hits give high values
How it was run: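 The screen exposed genetically defined yeast (cln2 rad14) to test compounds and scored growth inhibition relative to vehicle-treated controls.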

[5] = NCI Yeast Anticancer Drug Screen. Data for the bub3 strain (AID 167); details: S. cerevisiae bub3 mutant strain, at 50.0 µM, hits give high values
How it was run: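 Growth of a checkpoint-deficient yeast mutant is measured after compound exposure. Values represent inhibition relative to vehicle.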

[6] = NCI Yeast Anticancer Drug Screen. Data for the mlh1 rad18 strain (AID 175); details: S. cerevisiae mlh1 rad18 strain growth inhibition; at 50.0 µM; hits give high values
How it was run: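 Compound-treated yeast growth, normalised to vehicle controls. Strain bears defined DNA repair mutations.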

Measured: growth inhibition

c1ccc2c(c1)sc1sc3c([n+]12)CCCC3
inactive: [1] 6.25% | [2] -8.75% | [3] -5.3% | [4] -2.4% | [5] -4.5% | [6] -20.2%

O=NN1CCNCC1
inactive: [1] -20.1% and -11.3% | [2] -16.1% and -24.3% | [3] -16.7% and -13.2% | [4] -24.5% and -9.25% | [5] -5.9% and -6.1% | [6] 8.2% and -2.55%

CNC(=O)c1cn(C2OC(CO)C(O)C2O)c2ncnc(N)c12 (stereo unspecified)
inactive: [1] -5.95% | [2] 8.3% | [3] 4.7% | [4] -1.25% | [5] -1.05% | [6] 5.65%

CC12CCC3C(CCC4(C)CC(OC(=O)Cc5ccc(N(CCCl)CCCl)cc5)CCC34C)C1CCC2=O (stereo unspecified)
inactive: [1] -10.4% | [2] 2.85% | [3] -2.3% | [4] -1.4% | [5] -4.8% | [6] 3.65%

CCCCCCOC(=O)c1ccccc1C(=O)OCCCCCC
inactive: [1] -13.2% | [2] -1.75% | [3] -27.9% | [4] -12.5% | [5] -45.2% | [6] -2.8%

O=C(CCl)Nc1ccccc1Cl
inactive: [1] 39% | [2] 9.65% | [3] 25.9% | [4] 18.6% | [5] 55.8% | [6] 45.1%
